Measurements taken from PubChem BioAssay AID1688 (National Center for Advancing Translational Sciences (NCATS), 2009).
The campaign covered roughly 220,000 compounds. About 2,400 (1.1%) were called active. Not shown: some 7% with an inconclusive outcome. The entries come from a sample that favours actives as a whole. Unmarked numbers belong to inactive results. Calls follow the shape of the dose curve; as a rule, active = well fitted inhibition curve with a large enough effect; inconclusive = small, poorly fitted or top-dose-only effect, or effect the other way; inactive = no such curve, though single readings can be large or run the other way.

Test: qHTS Multiplex Assay to Identify Dual Action Probes in a Cell Model of Huntington: Aggregate Formation (GFP); also: nearly all actives have a fitted effect of over 60% in size
Conditions: PC12 HttQ103-GFP aggregates, Acumen cytometry, 40 h; series mostly up to 9.22 µM; activity change, negative = inhibition: at the top concentration
How it was run: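 Aggregate formation scored by laser-scanning cytometer (488 excitation, 500–530 emission) in lysed PC12 cells expressing Q103-GFP after 100 nM tebufenozide induction; library tested in dose series, with ATPLite reagent added in the multiplex.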
% is scaled to controls: 0 for no effect and ±100 for the full control effect; potency is read from the fitted curve at half-maximal effect.

Q: Which “activity change, negative = inhibition” value does the source give for `O=C(N/N=C/c1ccccn1)c1cccnc1` here?
A: Its value is -3.79%.

Q: With `Cc1ccc(-c2c[n+](=O)c3c(n2[O-])CCC3)cc1` as the compound, how does the “activity change, negative = inhibition” value read?
A: The value was -12.9%.

Q: With `NS(=O)(=O)c1ccc(Nc2nc(-c3ccccc3)cs2)cc1` as the compound, how does the Potency read?
A: Its Potency is 11.2 µM (active).

Q: Which “activity change, negative = inhibition” value does the source give for `Cc1cc(C(=O)Nc2c(C)nn(Cc3ccccc3)c2C)on1` here?
A: The value was -1.37% [at 46.1 µM].

Q: With `COc1ccc(C(=O)Nc2ccc(S(=O)(=O)NC(C)C)cc2)cc1` as the compound, how does the “activity change, negative = inhibition” value read?
A: Its value is -3.78% [at 46.1 µM].

Q: With `CCOC(=O)c1c(C)nn(-c2ncccc2NC(=O)CCC(=O)O)c1C` as the compound, how does the “activity change, negative = inhibition” value read?
A: Its value is 16.3%.

Q: Which “activity change, negative = inhibition” value does the source give for `COc1ccc(NC(=O)C2CCC(CNc3c(N4CCCCC4)c(=O)c3=O)CC2)c(OC)c1` (centres undefined) here?
A: The value was 0%.

Q: For `O=[N+]([O-])C(=c1ccc2c(c1)N1C3=C(CCCC3)CC3CCCCC31N=2)[N+](=O)[O-]` (centres undefined), which “activity change, negative = inhibition” value is on record?
A: Its value is -2.2%.

Q: Which Potency does the source give for `Brc1ccc2ncnc(NCc3cccnc3)c2c1` here?
A: Its Potency is 1.78 µM (active).

Q: With `CC1CCCCN1S(=O)(=O)c1ccc(C(=O)Nc2nnc(-c3cccs3)o2)cc1` (centres undefined) as the compound, how does the Potency read?
A: The Potency was 11.2 µM (active).

Q: For `COCc1cc(=O)[nH]c(SC)n1`, which “activity change, negative = inhibition” value is on record?
A: The value was -34.4%.

Q: For `O=C(CS(=O)(=O)c1ccc(C(F)(F)F)cn1)NNC(=O)c1ccccc1`, which “activity change, negative = inhibition” value is on record?
A: Its value is -20.9%.

Q: For `COc1ccc(-c2[nH]ncc2/C=N/NC(=O)c2cc(Br)ccc2O)c(OC)c1`, which “activity change, negative = inhibition” value is on record?
A: Its value is -30.4% [at 46.1 µM].

Q: With `COc1ccc(NC(=S)NCCNC(C)=O)cc1` as the compound, how does the “activity change, negative = inhibition” value read?
A: The value was 12.1% [at 46.1 µM].

Q: For `O=S(=O)(Nc1ccc(OC(F)(F)F)cc1)c1cccc2nonc12`, which “activity change, negative = inhibition” value is on record?
A: The value was 0.873%.

Q: Which “activity change, negative = inhibition” value does the source give for `COc1cc2c(cc1OC)[C@@H](Cc1cc(OC)c(OC)c(OC)c1)[N+](C)(CCCOC(=O)CC/C=C/CCC(=O)OCCC[N+]1(C)CCc3cc(OC)c(OC)cc3[C@H]1Cc1cc(OC)c(OC)c(OC)c1)CC2` (some centres undefined) here?
A: The value was -4.74% [at 46.1 µM].

Q: Which “activity change, negative = inhibition” value does the source give for `Cc1cccc(CSc2nnc(Cn3c(=O)sc4ccccc43)n2C)c1` here?
A: The value was -12.4% [at 46.1 µM].

Q: Which “activity change, negative = inhibition” value does the source give for `CCC(C)N1C(=S)SC(C)(C)C1N(O)C(=O)NC1CCCCC1` (centres undefined) here?
A: The value was 36.2%.

Q: Which “activity change, negative = inhibition” value does the source give for `Cn1c(CSCC(=O)Nc2ccccc2)nnc1SCc1ccccc1` here?
A: The value was -3.46%.

Q: With `COc1ccc2c(c1)SC(C)CC2=O` (centres undefined) as the compound, how does the “activity change, negative = inhibition” value read?
A: The value was 16.9% [at 46.1 µM].

Q: With `C=CCSc1nc(N)cc(=O)[nH]1` as the compound, how does the “activity change, negative = inhibition” value read?
A: The value was 2.34%.

Q: Which “activity change, negative = inhibition” value does the source give for `COc1cc(OC)nc(S(C)(=O)=O)n1` here?
A: Its value is 5.84% [at 46.1 µM].

Q: Which Potency does the source give for `CCN1/C(=C/c2ccc3ccc(C)cc3[n+]2CC)Sc2ccccc21` here?
A: Its Potency is 7.94 µM (active).

Q: Which Potency does the source give for `O=C(Nc1cnn(Cc2ccc(Cl)cc2)c1)C1CCCC1` here?
A: The Potency was 0.794 µM (active).

Q: Which “activity change, negative = inhibition” value does the source give for `O=C(Nc1cccc(Cl)c1)Nc1nnc(-c2ccccc2)o1` here?
A: The value was 7.19% [at 46.1 µM].

Q: Which “activity change, negative = inhibition” value does the source give for `C/[N+]([O-])=C\c1ccc([N+](=O)[O-])o1` here?
A: Its value is 1.96% [at 46.1 µM].

Q: Which “activity change, negative = inhibition” value does the source give for `CCOc1ccc(-n2c(O)c(/C=N/Nc3nnc(C)c(=O)[nH]3)c3ccccc3c2=O)cc1` here?
A: Its value is 5.42% [at 46.1 µM].

Q: Which “activity change, negative = inhibition” value does the source give for `CC(=O)COc1ccc2c(-c3ccccc3)cc(=O)oc2c1` here?
A: The value was 2.72% [at 46.1 µM].

Q: Which “activity change, negative = inhibition” value does the source give for `C=CCN(c1ccccc1C(=O)NCC(=O)OCC)S(=O)(=O)c1ccc(C)cc1` here?
A: The value was -26.8%.

Q: With `Cn1nc(-c2ccc(Cl)cc2)c2cc(C(=O)NCc3ccco3)sc21` as the compound, how does the Potency read?
A: The Potency was 20 µM (active).

Q: For `COc1cccc(/C=N/NC(=O)c2cccc([N+](=O)[O-])c2)c1OS(=O)(=O)c1ccc(C)cc1`, which “activity change, negative = inhibition” value is on record?
A: The value was -13.7% [at 46.1 µM].

Q: With `O=C(CSc1nc2ccccc2c(=O)n1CCCO)N1CCc2ccccc21` as the compound, how does the “activity change, negative = inhibition” value read?
A: Its value is 4.23% [at 46.1 µM].

Q: With `COc1ccc(NC(=O)C(Br)C(C)C)cc1` (centres undefined) as the compound, how does the Potency read?
A: Its Potency is 0.891 µM (active).

Q: Which “activity change, negative = inhibition” value does the source give for `CC(=O)c1ccc(NC(=S)NC(=O)CC(C)C)cc1` here?
A: The value was -8.99% [at 46.1 µM].

Q: With `Cc1ccc(NNC(=O)c2cccs2)cc1Cl` as the compound, how does the “activity change, negative = inhibition” value read?
A: Its value is 19%.

Q: For `Cc1cc(N2CCN(Cc3ccc4c(c3)OCO4)CC2)n2ncnc2n1`, which “activity change, negative = inhibition” value is on record?
A: The value was -6.11% [at 46.1 µM].

Q: Which “activity change, negative = inhibition” value does the source give for `CC(=O)c1cccc(NC(=O)Nc2ccc(C)cc2)c1` here?
A: Its value is -23.6% [at 46.1 µM].

Q: Which “activity change, negative = inhibition” value does the source give for `Cc1nc(CNS(=O)(=O)c2cc([N+](=O)[O-])ccc2C)cs1` here?
A: The value was 0.787%.

Q: For `O=C(Nc1nncs1)c1ccccc1NS(=O)(=O)c1cccs1`, which “activity change, negative = inhibition” value is on record?
A: The value was -25.2% [at 46.1 µM].

Q: Which “activity change, negative = inhibition” value does the source give for `Cc1cc(-c2ccccc2)n2nc(C)c(-c3ccccc3)c2n1` here?
A: The value was -11.2% [at 46.1 µM].

Q: With `COC(=O)c1ccc(NC(=O)c2ccccc2NS(=O)(=O)c2ccccc2)cc1` as the compound, how does the Potency read?
A: The Potency was 11.2 µM (active).

Q: For `COc1ccc(-c2cc(C(F)(F)F)nc(SCC(=O)Nc3ccc4c(c3)OCO4)n2)cc1OC`, which “activity change, negative = inhibition” value is on record?
A: The value was -7.98% [at 46.1 µM].

Q: Which “activity change, negative = inhibition” value does the source give for `O=c1c2ccccc2cnn1Cc1n[nH]c(=S)n1-c1ccccc1F` here?
A: Its value is -0.823%.

Q: Which “activity change, negative = inhibition” value does the source give for `O=C(Nc1nc2ccc([N+](=O)[O-])cc2s1)c1ccncc1` here?
A: Its value is 16.4%.

Q: For `Cc1nc(CNS(=O)(=O)c2ccc(Oc3ccccc3)cc2)cs1`, which Potency is on record?
A: Its Potency is 10 µM (active).

Q: Which “activity change, negative = inhibition” value does the source give for `Cn1nnc(NC(=S)NC(=O)c2ccccc2)n1` here?
A: Its value is 11.7%.

Q: Which “activity change, negative = inhibition” value does the source give for `CCOC(=O)CN(C(=O)COc1nc(-c2ccccc2)cc(C)c1C#N)c1ccc(F)cc1` here?
A: Its value is -11%.

Q: With `O=C(N/N=C\c1cccc(Br)c1)c1ccccc1-n1cccc1` as the compound, how does the “activity change, negative = inhibition” value read?
A: The value was -0.974% [at 46.1 µM].

Q: For `CCOC(=O)c1c(NC(=O)NC(C)(C)C)sc2c1CCN(C)C2`, which “activity change, negative = inhibition” value is on record?
A: The value was 24.2%.

Q: Which “activity change, negative = inhibition” value does the source give for `CC(=O)NC(=S)Nc1ccc(NC(=O)c2cccnc2)cc1` here?
A: The value was -4.87%.

Q: Which “activity change, negative = inhibition” value does the source give for `Cn1cc(/C=C/c2nc3ccccc3c(=O)n2-c2cccc([N+](=O)[O-])c2)c2ccccc21` here?
A: The value was 10.7% [at 46.1 µM].

Q: For `O=C(NNS(=O)(=O)c1ccccc1)c1cnn(-c2ccc(Cl)cc2)c1C(F)(F)F`, which “activity change, negative = inhibition” value is on record?
A: The value was 3.68%.

Q: Which “activity change, negative = inhibition” value does the source give for `Cc1ccc(C(=O)NNc2ncnc3ccccc23)cc1` here?
A: The value was -15%.

Q: For `Cc1cc2ncn(CCCCOc3ccccc3)c2cc1C`, which Potency is on record?
A: Its Potency is 11.2 µM (active).

Q: For `CCOC(=O)C1CCN(c2ncnc3c2oc2ccc(Br)cc23)CC1`, which “activity change, negative = inhibition” value is on record?
A: Its value is 11.4% [at 46.1 µM].

Q: For `Cc1ccc(C)c2c1cc(C)c1nnc(SCC(=O)Nc3cccc(C(=O)O)c3)n12`, which “activity change, negative = inhibition” value is on record?
A: The value was -40.5%.

Q: Which Potency does the source give for `COc1ccc(Cn2c(=O)sc3ccccc32)cc1OC` here?
A: The Potency was 0.631 µM (active).

Q: Which “activity change, negative = inhibition” value does the source give for `O=C1C2C3C=CC(C3)C2C(=O)N1c1ccc(S(=O)(=O)Nc2nccs2)cc1` (centres undefined) here?
A: Its value is 28.1%.

Q: Which “activity change, negative = inhibition” value does the source give for `C/C=C/C=N/NC(=O)c1ccncc1` here?
A: The value was 11.7% [at 46.1 µM].

Q: With `Cc1ccc2c(c1)c1ncnc(N3CCc4ccccc4C3)c1n2C` as the compound, how does the Potency read?
A: Its Potency is 11.2 µM (active).

Q: For `COC(=O)c1ccccc1NC(=O)CSc1nnnn1C`, which “activity change, negative = inhibition” value is on record?
A: The value was -29.7% [at 46.1 µM].

Q: For `CCCc1nc2oc3c(=O)[nH]cnc3c2c2c1COC(C)(C)C2`, which “activity change, negative = inhibition” value is on record?
A: The value was 9.46%.

Q: Which “activity change, negative = inhibition” value does the source give for `COc1ccc(S(=O)(=O)Nc2cccnc2)c(Cl)c1Cl` here?
A: The value was 1.71%.

Q: Which “activity change, negative = inhibition” value does the source give for `O=C(Cc1ccc(-c2ccccc2)cc1)NC(c1ccccc1)c1ccccc1` here?
A: The value was -10.3% [at 46.1 µM].

Q: Which “activity change, negative = inhibition” value does the source give for `CC(C)(C)NC(=O)/C(=C/c1cccnc1)NC(=O)c1ccco1` here?
A: Its value is 22.8%.

Q: For `O=C(Nc1ccc(Br)cn1)C1CCN(S(=O)(=O)c2cccs2)CC1`, which “activity change, negative = inhibition” value is on record?
A: Its value is -30.3%.

Q: With `OCCCNc1nccc(-c2cc(Nc3cccc(Cl)c3)ncn2)n1` as the compound, how does the Potency read?
A: Its Potency is 0.794 µM (active).

Q: Which Potency does the source give for `CSc1nc(N(C)NC(=O)c2cccc(C)c2)c2ccccc2n1` here?
A: The Potency was 1.26 µM (active).

Q: Which “activity change, negative = inhibition” value does the source give for `Cc1[nH]n(-c2cccc(Cl)c2)c(=O)c1/C=N/n1c(C)nc2ccccc2c1=O` here?
A: The value was -27.5% [at 46.1 µM].
